Screening results: PubChem BioAssay, National Center for Advancing Translational Sciences (NCATS)
NPC1 prom act: activates the NPC1 promoter; Huh7 NPC1 promoter luciferase reporter, 24 h; Potency, µM (series often up to 9.22 µM), for inactives: at the top dose activation, actives largely listed as activators; 320,000 tested, 2.4% active; further: % of control where 0% means no effect; nearly all actives have a fitted effect of over 60% in size
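Luminescence read-out of NPC1 promoter-driven luciferase in stably transfected Huh7 cells; compounds delivered in DMSO and left 24 h at 37C, 5% CO2, qHTS titration format.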
KinaseGlo FLuc: blocks Kinase-Glo luciferase, a counter-screen artifact | 200,000 tested, 0.28% active | Kinase-Glo luciferase, ATP luminescence, 8 min | Potency, µM (highest dose often 38.3 µM), for the others: at the top dose activity change, negative = inhibition, usual class: inhibitors; further: on the % scale 0 is the no-effect control and ±100 the full control effect; nearly all actives have a fitted effect of over 60% in size
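Recombinant Kinase-Glo luciferase, 10 uM ATP (linear range), luciferin; imidazole pH 7.2 / KCl / MgCl2 / Tween / BSA buffer; 8 min RT; luminescence.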
FLuc modulator: firefly luciferase modulation, counter-screen for miR-21 project | Potency, µM (doses to about 57.5 µM), for inactives: top-dose activity change, negative = inhibition, actives largely listed as inhibitors | P08659 | purified FLuc, Km substrates, luminescence inhibition | AID 588342 | 360,000 tested, 6.9% active;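 further: plate controls were vehicle for no effect and reference inhibitor for full effect; nearly all actives have a fitted effect of over 55% in size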
Target sequence (P08659 whole entry, looked up): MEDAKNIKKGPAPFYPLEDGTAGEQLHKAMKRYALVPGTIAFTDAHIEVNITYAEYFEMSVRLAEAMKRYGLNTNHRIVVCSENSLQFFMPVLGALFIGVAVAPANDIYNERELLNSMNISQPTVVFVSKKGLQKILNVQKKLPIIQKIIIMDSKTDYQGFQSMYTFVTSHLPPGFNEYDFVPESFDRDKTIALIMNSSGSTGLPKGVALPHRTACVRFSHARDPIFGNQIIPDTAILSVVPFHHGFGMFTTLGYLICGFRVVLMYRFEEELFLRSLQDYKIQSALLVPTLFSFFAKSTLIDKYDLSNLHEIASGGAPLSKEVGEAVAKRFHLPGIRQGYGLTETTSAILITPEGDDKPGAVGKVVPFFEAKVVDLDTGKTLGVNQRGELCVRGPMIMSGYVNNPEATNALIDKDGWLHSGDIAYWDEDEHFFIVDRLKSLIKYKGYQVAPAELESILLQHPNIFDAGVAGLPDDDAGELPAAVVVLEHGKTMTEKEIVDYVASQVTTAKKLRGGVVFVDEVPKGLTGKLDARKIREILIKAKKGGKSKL
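Purified P. pyralis luciferase, 10 nM final, with Km-level 10 uM D-luciferin and 10 uM ATP in 50 mM Tris acetate pH 7.5, 10 mM Mg acetate, 0.01% Tween-20, 0.05% BSA; 6-point qHTS titration about 60 µM downward; luminescence read.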
SMN2 splice up: enhancers of SMN2 splice variant expression; HEK293 SMN2-luciferase splicing reporter, luminescence, 30-36 h; Potency, µM (titrated, usually from 46.1 µM), without a hit: at the highest dose activity change, positive = activation, usual class: activators; 210,000 tested, 2.8% active; AID 1458; further: % of control where 0% means no effect; nearly all actives have a fitted effect of over 55% in size
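HEK293 cells carry an SMN2 […]–luciferase reporter in which exon 7 inclusion puts luciferase in frame. Cells were plated 10-12 h before compound addition, then incubated 30-36 h at 37C. ONE-Glo luminescence was read; sodium butyrate at 4.5 mM final served as control.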
ELG1 genotox: inducers of genotoxicity in HEK293T ELG1-luciferase cells; 330,000 tested, 1.3% active; Potency, µM (titrated, usually from 46 µM), without a hit: at the top dose activity change, positive = activation, most hits filed as activators; HEK293T ELG1-luciferase reporter, luminescence, 16 h; further: % of control where 0% means no effect; nearly all actives have a fitted effect of over 60% in size
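Genotoxicity was scored as increased ELG1-luciferase reporter signal, measured by ONE-Glo luminescence (30 min, room temperature). Compound or vehicle exposure of the HEK293T reporter cells lasted 16 hr at 37°C.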
Rab9 promoter act: activates the Rab9 promoter; Huh7 Rab9 promoter-luciferase reporter, luminescence, 24 h; Potency, µM (series often up to 9.22 µM), for the others: at the highest dose activation, negative = inhibition, most hits filed as activators; 320,000 tested, 2.8% active; further: % of control where 0% means no effect; nearly all actives have a fitted effect of over 60% in size
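Promoter activation is measured as luciferase luminescence in Huh7 cells stably transfected with a Rab9 promoter–luciferase construct, following 24 h compound exposure at 37 °C and 10 min reagent incubation at ambient temperature.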
Numbers without * were called inactive; ? = inconclusive; nt = no result given. Most compounds without a hit are left out; they make up all but 7.5% or so of the library. The call rests on the fitted dose curve; in most records, active means well fitted curve in the direction sought with a large enough effect; inconclusive means small, poorly fitted or top-dose-only effect, or another doubt; inactive means no such curve, though single readings can be large; an effect the other way counts as inactive or inconclusive. Potency means the concentration at half of the fitted maximal effect.

SMILES | NPC1 prom act | KinaseGlo FLuc | FLuc modulator | SMN2 splice up | ELG1 genotox | Rab9 promoter act
CCN(CC)c1ccc2cc(C(=O)NCc3ccc(F)cc3)c(=N)oc2c1 | 3% | nt | 17µM* | nt | -11% | 0%
O=C(CSc1nc2ncccc2o1)Nc1ccc(Cl)cc1F | nt | nt | -10% | nt | nt | nt
N#Cc1c(N)nc2c(c1-c1ccc3c(c1)OCO3)CCc1ccccc1-2 | -2% | -4% | 2% | ? | 12% | -7%
Cc1cc(C)c(OCC(=O)NCCCn2nc(C)cc2C)c(C)c1 | -1% | nt | 8% | nt | 2% | 3%
CC(NC(=O)c1ccco1)c1nc(-c2ccc(C(C)(C)C)cc2)no1 (stereo unspecified) | 8% | nt | 17µM* | nt | -1% | 0%
COc1ccc(CCNC(=O)Cc2ccsc2)cc1 | -2% | nt | 0% | nt | 3% | 3%
COc1ccc(/C=N/NC(=O)c2cccc(Br)c2)cc1CSc1ccccn1 | 2% | 3% | -7% | -12% | 0% | -6%
CCc1ccc(C(=O)COC(=O)c2ccc(Cl)nc2)cc1 | 17% | -4% | 9.5µM* | 23% | 2% | ?
COc1ccc(-c2csc(NC(=O)c3ccc(N4C(=O)CCC4=O)cc3)n2)cc1 | -8% | 0% | 0% | 3% | 0% | -9%
Cc1cccc(NC(=O)Nc2cccc(C#N)c2)n1 | ? | -6% | ? | 16µM* | 14% | ?
Cc1cccc(C)c1NC(=O)CN(C)C(=O)COc1cccc2c1OC(C)(C)C2 | -1% | nt | 3% | nt | -2% | -4%
Cc1ccc(-c2nc(C(Cl)Cl)c3ccccc3n2)cc1 | -37% | nt | 13µM* | nt | 18% | -41%
CC(=O)c1nnn(-c2ccc(F)cc2F)c1C | -1% | nt | 0% | nt | 0% | 3%
CCCn1cnc2cc(NC(=O)c3cccs3)ccc21 | ? | -12% | 11µM* | 16µM* | 12% | 2.8µM*
COc1ccc(NC(=O)C(=O)c2cn(CC(=O)N3CCCC3)c3ccccc23)c(OC)c1 | ? | nt | 4.8µM* | nt | ? | ?
C=CCc1cccc2cc(C(=O)N3CCN(C(=O)c4ccccc4)CC3)c(=O)oc12 | -6% | nt | 3% | nt | -10% | 5%
O=C(COc1ccccc1F)NNC(=O)c1ccc2c(=O)n3c(nc2c1)CCC3 | -2% | nt | -3% | nt | 7% | 4%
O=C(O)c1ccccc1C(=O)Nc1c(-c2ccccc2)nc2ccccn12 | 11% | nt | -18% | nt | 14% | 20%
O=C(NC(=O)c1ccccc1)Nc1ccccc1 | 0.45µM* | nt | ? | nt | ? | 0.63µM*
COCCN(C(=O)C1CC(=O)N(Cc2ccccc2)C1)c1nc(-c2ccc([N+](=O)[O-])cc2)cs1 (stereo unspecified) | -5% | nt | 6% | nt | -2% | 0%
Cc1ccc(/C=C2\Sc3ccccc3C2=O)s1 | ? | -30% | 0.43µM* | ? | ? | ?
O=C(COc1ccc(Cl)cc1)OCc1csc(Nc2ccccc2)n1 | -1% | 1% | -17% | -7% | 2% | -2%
Clc1cccc(-n2ncc3c(N4CCCCCC4)ncnc32)c1 | nt | nt | 1.7µM* | nt | nt | nt
O=C(COC(=O)c1ccco1)c1ccc2ccccc2c1 | -2% | -2% | 2.4µM* | -15% | 10% | 9%
Cc1cccc(/C=C(\C#N)c2nc3ccccc3c(=O)[nH]2)c1 | nt | nt | 1% | -1% | nt | nt
SMILES | NPC1 prom act | KinaseGlo FLuc | FLuc modulator | SMN2 splice up | ELG1 genotox | Rab9 promoter act
C=Cc1ccc(Cn2c(=O)n(-c3cccc(Cl)c3)c(=O)c3c4c(sc32)CN(C(C)=O)CC4)cc1 | nt | nt | 3% | 11% | nt | nt
CCC(C)c1ccc(NC(=O)c2cccs2)cc1 (stereo unspecified) | 0.4µM* | -15% | 0.67µM* | 7.9µM* | 0.73µM* | 0.45µM*
COC(=O)c1ccccc1NC(=O)c1cc2sccc2n1C | -4% | 20% | ? | -2% | -1% | 11%
O=C1CN(C(=O)COC(=O)CCc2ccccc2O)c2ccccc2N1 | nt | nt | nt | nt | -1% | nt
N/C(=N\N=C\c1cccc(O)c1)c1nonc1N | ? | 13µM* | 1.9µM* | 18% | ? | ?
COc1ccc2c(=O)c(-c3ccc(OC)c(OC)c3)coc2c1 | ? | nt | 7.6µM* | nt | ? | ?
CCCCOc1ccc(C(=O)Nc2ccncc2)cc1 | -18% | -3% | ? | -112% | 13µM* | -26%
O=C(CN1C(=O)C2C3C=CC(C3)C2C1=O)Nc1ccc2c(c1)OCCO2 (stereo unspecified) | ? | 0% | 17µM* | 21% | ? | 3.5µM*
CCOc1ccccc1NC(=O)Nc1ccc(OC)nc1 | 9% | nt | ? | nt | 0% | -1%
Nc1c(-c2ccccc2)cnc2ncnn12 | 0% | -4% | 1% | -2% | 2% | -7%
Cc1ccc(CSCC(=O)Nc2ccc3c(c2)OCO3)cc1 | 11% | 1% | -16% | 7% | -1% | 0%
CC(CC(=O)Nc1ccc2c(c1)OCCO2)c1ccccc1 (stereo unspecified) | ? | -3% | ? | 11µM* | ? | ?
CC1=CC(=C(C#N)c2nc3ccccc3s2)C=C(C)N1c1ccc(F)cc1 | 24% | -1% | 3.4µM* | ? | 13% | 30%
Cn1ccc2cc3c(cc21)CCN3C(=O)Nc1cccnc1 | 3.7µM* | -3% | 6µM* | ? | ? | 3.2µM*
CCc1ccc(Nc2nnc(SCC(=O)Nc3cccc(S(=O)(=O)NC4=NCCCCC4)c3)s2)cc1 | ? | -10% | 0.48µM* | 13µM* | -10% | ?
COc1ccc(-c2coc3cc(OC(C)=O)cc(OC(C)=O)c3c2=O)cc1 | nt | -2% | nt | 8.9µM* | nt | nt
CC(NS(=O)(=O)c1c(N)n(C)c(=O)n(C)c1=O)c1ccccc1 (stereo unspecified) | 1% | nt | 5% | nt | 4% | 5%
CCOc1ccc(NC(=O)Nc2cc(-c3ccccc3)sc2C(=O)OC)cc1 | -2% | 0% | ? | -12% | -2% | -3%
Cc1ccc(NCC(=O)c2ccc(C)cc2)cc1 | 28% | nt | 9.5µM* | nt | ? | 29%
O=C(CSc1nnc(SCc2cccc3ccccc23)s1)Nc1ccc(C(=O)O)cc1 | -1% | 3% | 8.5µM* | 18% | 2% | -9%
CCOC(=O)c1cccc(NC(=O)c2cnccn2)c1 | 2.8µM* | -2% | -16% | ? | ? | ?
COc1ccc(-n2nc(C(=O)NCC(=O)Nc3cc(OC)c(OC)c(OC)c3)c3ccccc3c2=O)cc1OC | -5% | nt | -1% | nt | -9% | -2%
CN(C)c1ccc(-c2c(-c3ccc4c(c3)OCO4)noc2-c2ccsc2)cn1 | 10% | nt | ? | nt | -1% | 9%
CCc1nnc(NC(=O)CSc2ccc(-c3ccc(F)cc3)nn2)s1 | 2% | -2% | 11µM* | ? | ? | -3%
Cc1ccc(C(=O)/C=C/C(=O)c2ccc(C)cc2)cc1 | -4% | -1% | ? | -105% | -11% | 1%
COc1ccc(C(=O)N/C(=C\c2cn(S(=O)(=O)N(C)C)c3ccccc23)C(=O)NCCN2CCOCC2)cc1OC | 1% | nt | 1% | nt | -1% | 6%
O=C(COc1ccccc1)Nc1ccc2c(c1)nc1n2CCOC1 | ? | 9% | ? | 3% | ? | ?
C[C@H](NS(=O)(=O)c1ccc(Cl)cc1)C(=O)OCC(=O)NC(=O)Nc1ccc2c(c1)OCCO2 | 19% | -4% | 17µM* | ? | ? | 21%
